Results on 15 compounds are retold here after PubChem BioAssay (Tox21).

Where “and” joins values, the source holds several entries; their conditions need not be identical. Equal entries are not always repeated. Values without a mark were called inactive. Calls of active or inactive are those of the source. Unless noted, calls follow the shape of the dose curve; as a rule, active = well fitted curve in the direction sought with a large enough effect in the repeat runs; inconclusive = weak or mixed curves; inactive = no such curve, though single readings can be large; an effect the other way counts as inactive or inconclusive.

Test [1] can be described thus: qHTS assay to identify small molecule antagonists of the thyroid receptor (TR) signaling pathway (AID 743065). Also: nearly all actives have a fitted effect of over 55% in size. Also: potency is read from the fitted curve at half-maximal effect. The method, boiled down:
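GH3.TRE-Luc rat pituitary cells (two TREs driving luciferase) were dosed with compound, then stimulated with 1 nM T3 (final) for 23.5 h at 37 C. ONE-Glo luminescence was the read-out, with CellTiter-Fluor fluorescence as the cytotoxicity counter-screen.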

Test [2] has as its system thyroid hormone receptor (rat, GH3 cells). The experiment in a line: qHTS assay to identify small molecule agonists of the thyroid receptor (TR) signaling pathway (AID 743066; calls by dose curve).
The nature of test [3]: qHTS assay to identify small molecule antagonists of the estrogen receptor alpha (ER-alpha) signaling pathway - cell viability counter screen (AID 743074; calls by dose curve;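 also: HEK293 cells carrying ER-alpha-UAS-bla reporter stimulated with 17beta-estradiol; nearly all actives have a fitted effect of over 45% in size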). A general note: In qHTS, concentration-response curves come from the screen itself.
A short description of test [4]: qHTS assay to identify small molecule antagonists of the estrogen receptor alpha (ER-alpha) signaling pathway using the BG1 cell line - cell viability counter screen (AID 743081).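 Also: compound given together with 17beta-estradiol as the ER stimulus; nearly all actives have a fitted effect of over 45% in size.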 Also: potency is read from the fitted curve at half-maximal effect.
Test [5] has as its target Aryl hydrocarbon receptor (Homo sapiens) (UniProt P35869). The experiment in a line: qHTS assay to identify small molecule that activate the aryl hydrocarbon receptor (AhR) signaling pathway (AID 743085).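 Also: HG2L7.5c1 human HepG2 liver cells with stably integrated DRE-driven firefly reporter; nearly all actives have a fitted effect of over 15% in size.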 The gist of the method:
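Luminescence (ONE-Glo) from a dioxin-responsive-element luciferase reporter in HG2L7.5c1 HepG2 cells after 24 hr compound exposure at 37C; viability measured by CellTiter-Fluor fluorescence beforehand.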

Test [6] can be described thus: qHTS assay to identify small molecule that activate the aryl hydrocarbon receptor (AhR) signaling pathway - cell viability counter screen (AID 743086). Also: nearly all actives have a fitted effect of over 45% in size. Also: potency is read from the fitted curve at half-maximal effect. The method, boiled down: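 HepG2-AhR-luc (HG2L7.5c1) cells, 4000/well, treated 24 h at 37 C with compound; viability measured as CellTiter-Fluor fluorescence after 30 min in the same wells as the luciferase read.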

Test [7] is described as follows: qHTS assay for small molecule agonists of the antioxidant response element (ARE) signaling pathway (AID 743202; active = well fitted activation curve with a large enough effect in the signal ratio in the repeat runs, not every such curve was filed as active; inconclusive = weak or mixed curves, or effect the other way; inactive = no such curve, though single readings can be large or run the other way; the % refers to the signal ratio; also: potency is read from the fitted curve at half-maximal effect). The method, boiled down:
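ARE-bla HepG2 cells (beta-lactamase reporter under the antioxidant response element), plated 5 hours, then exposed to compounds 16 hours at 37 C. LiveBLAzer B/G FRET substrate added for 2 hours at room temperature; fluorescence intensity read.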

Test [8] is described as follows: qHTS assay for small molecule agonists of the antioxidant response element (ARE) signaling pathway - cell viability counter screen (AID 743203; calls by dose curve; also: nearly all actives have a fitted effect of over 55% in size; also: potency is read from the fitted curve at half-maximal effect). The method, boiled down:
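HepG2 cells carrying ARE-driven beta-lactamase; 2,000 cells/well; 5 hrs plating; compound pinned from DMSO; 16 hrs 37C/5% CO2; CellTiter-Glo added; 30 min RT; luminescence.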

Test [9] concerns the target Aromatase (Homo sapiens) (UniProt P11511). The experiment in a line: qHTS assay to identify aromatase inhibitors (AID 743083). Also: nearly all actives have a fitted effect of over 55% in size. Also: potency is read from the fitted curve at half-maximal effect.
The nature of test [10]: qHTS assay to identify aromatase inhibitors - cell viability counter screen (AID 743084).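 Also: cells stimulated with testosterone during compound exposure; nearly all actives have a fitted effect of over 55% in size.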 Also: potency is read from the fitted curve at half-maximal effect.
The nature of test [11]: qHTS assay to identify small molecule antagonists of the peroxisome proliferator-activated receptor gamma (PPARg) signaling pathway - cell viability counter screen (AID 743194). Also: nearly all actives have a fitted effect of over 55% in size. Also: potency is read from the fitted curve at half-maximal effect. The gist of the method:
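Cytotoxicity counter screen in PPARg-bla HEK293H cells, same wells as reporter assay. Compounds plus 50 nM rosiglitazone (final) for 17 h at 37 C, then viability read by CellTiter-Glo luminescence.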

The nature of test [12]: qHTS assay for small molecule activators of the heat shock response signaling pathway - cell viability counter screen (AID 743209). Also: nearly all actives have a fitted effect of over 50% in size. Also: potency is read from the fitted curve at half-maximal effect. The method, boiled down:
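Luminescence from CellTiter-Glo, added after the beta-lactamase FRET read, gave the viability signal. Cells were HSE-bla HeLa treated with DMSO-dissolved compounds for 5 h at 37 C following overnight plating.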

Test [13] deals with Estrogen receptor (Homo sapiens) (UniProt P03372). The experiment in a line: qHTS assay to identify small molecule agonists of the estrogen receptor alpha (ER-alpha) signaling pathway (AID 743075; calls by dose curve; also: potency is read from the fitted curve at half-maximal effect).
Chain of Estrogen receptor (Homo sapiens) (P03372 whole entry, looked up): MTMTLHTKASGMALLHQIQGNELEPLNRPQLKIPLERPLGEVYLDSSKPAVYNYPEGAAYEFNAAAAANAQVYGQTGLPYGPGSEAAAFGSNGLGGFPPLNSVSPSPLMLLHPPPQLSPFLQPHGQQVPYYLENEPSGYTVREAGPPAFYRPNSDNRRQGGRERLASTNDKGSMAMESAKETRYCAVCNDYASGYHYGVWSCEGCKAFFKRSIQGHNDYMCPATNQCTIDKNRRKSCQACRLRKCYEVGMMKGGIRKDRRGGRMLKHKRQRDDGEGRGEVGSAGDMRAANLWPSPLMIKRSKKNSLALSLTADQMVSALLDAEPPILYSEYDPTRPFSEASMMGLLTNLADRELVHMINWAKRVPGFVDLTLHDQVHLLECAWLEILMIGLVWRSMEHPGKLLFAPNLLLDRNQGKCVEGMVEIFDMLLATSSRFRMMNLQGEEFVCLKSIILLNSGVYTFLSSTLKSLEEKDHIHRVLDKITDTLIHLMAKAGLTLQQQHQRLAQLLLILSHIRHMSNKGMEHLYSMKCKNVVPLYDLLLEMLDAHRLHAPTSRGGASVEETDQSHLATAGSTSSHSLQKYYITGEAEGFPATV
Test [14] has the same target. Briefly: qHTS assay to identify small molecule agonists of the estrogen receptor alpha (ER-alpha) signaling pathway using the BG1 cell line (AID 743079). Also: nearly all actives have a fitted effect of over 20% in size. Also: potency is read from the fitted curve at half-maximal effect. Particulars: BG1Luc4E2 cells, ERE-luciferase agonist, 22 h; activation: at 70.3 µM (top of the series).
Test [15] is described as follows: qHTS assay to identify small molecule antagonists of the estrogen receptor alpha (ER-alpha) signaling pathway using the BG1 cell line (AID 743080; calls by dose curve;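 also: BG1 cells stimulated with 17beta-estradiol alongside compound; nearly all actives have a fitted effect of over 25% in size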). Conditions: BG1Luc4E2 ERE-luciferase antagonist mode, luminescence; activity change, negative = inhibition: at 70.3 µM (top of the series). The method, boiled down: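 Luciferase inhibition measured with ONE-Glo after 30 min at RT in BG1Luc4E2 cells given test compounds and 17beta-estradiol for 21.5 h at 37 C; CellTiter-Fluor viability read in the same wells beforehand.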

The target in test [16] is Peroxisome proliferator-activated receptor gamma (Homo sapiens) (UniProt P37231). The experiment in a line: qHTS assay to identify small molecule agonists of the peroxisome proliferator-activated receptor gamma (PPARg) signaling pathway (AID 743094; active = well fitted activation curve with a large enough effect in the signal ratio in the repeat runs, not every such curve was filed as active; inconclusive = weak or mixed curves, or effect the other way; inactive = no such curve, though single readings can be large or run the other way; the % refers to the signal ratio). The gist of the method:
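Beta-lactamase FRET fluorescence was the read-out after a 1 h room-temperature substrate step, following 17 h compound treatment at 37C of HEK293H cells expressing a UAS-driven bla reporter responsive to PPARg.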

Test [17] has the same target. The experiment in a line: qHTS assay to identify small molecule antagonists of the peroxisome proliferator-activated receptor gamma (PPARg) signaling pathway (AID 743191; calls by dose curve; also: nearly all actives have a fitted effect of over 30% in size; also: potency is read from the fitted curve at half-maximal effect). The method, boiled down:
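GeneBLAzer PPARg UAS-bla HEK293H cells, 5 h post-plating, exposed to compounds 17 h at 37C. LiveBLAzer B/G FRET substrate added for 1 h at room temperature; beta-lactamase reporter read by fluorescence intensity.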

Test [18] in a line: qHTS assay for small molecule activators of the heat shock response signaling pathway (AID 743210; active = well fitted activation curve with a large enough effect in the signal ratio in the repeat runs, with a control signal flat, not every such curve was filed as active; inconclusive = weak or mixed curves; the % refers to the signal ratio; also: potency is read from the fitted curve at half-maximal effect). The method, boiled down: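 HSE-bla HeLa cells (beta-lactamase reporter under heat shock response elements), plated overnight, then exposed to compounds 5 h at 37 C; LiveBLAzer B/G FRET substrate added, 2.5 h at room temperature, fluorescence intensity read.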
Test [19] concerns the target Estrogen receptor (Homo sapiens) (UniProt P03372). Briefly: qHTS assay to identify small molecule antagonists of the estrogen receptor alpha (ER-alpha) signaling pathway (AID 743069; active = well fitted curve in the direction sought with a large enough effect in the signal ratio in the repeat runs, not every such curve was filed as active; inconclusive = weak or mixed curves, or effect the other way; inactive = no such curve, though single readings can be large or run the other way; the % refers to the signal ratio; also: potency is read from the fitted curve at half-maximal effect). The method, boiled down:
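HEK293 ER-alpha-UAS-bla GripTite cells, held overnight in 2% charcoal-stripped FBS, 5,000 cells/well, preincubated 4 h, then compound plus 17beta-estradiol for 18 h at 37C. Beta-lactamase read by LiveBLAzer B/G FRET substrate, 2 h at room temperature.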
% is scaled to controls: 0 for no effect and ±100 for the full control effect.

Chain of Peroxisome proliferator-activated receptor gamma (Homo sapiens) (P37231 whole entry, looked up): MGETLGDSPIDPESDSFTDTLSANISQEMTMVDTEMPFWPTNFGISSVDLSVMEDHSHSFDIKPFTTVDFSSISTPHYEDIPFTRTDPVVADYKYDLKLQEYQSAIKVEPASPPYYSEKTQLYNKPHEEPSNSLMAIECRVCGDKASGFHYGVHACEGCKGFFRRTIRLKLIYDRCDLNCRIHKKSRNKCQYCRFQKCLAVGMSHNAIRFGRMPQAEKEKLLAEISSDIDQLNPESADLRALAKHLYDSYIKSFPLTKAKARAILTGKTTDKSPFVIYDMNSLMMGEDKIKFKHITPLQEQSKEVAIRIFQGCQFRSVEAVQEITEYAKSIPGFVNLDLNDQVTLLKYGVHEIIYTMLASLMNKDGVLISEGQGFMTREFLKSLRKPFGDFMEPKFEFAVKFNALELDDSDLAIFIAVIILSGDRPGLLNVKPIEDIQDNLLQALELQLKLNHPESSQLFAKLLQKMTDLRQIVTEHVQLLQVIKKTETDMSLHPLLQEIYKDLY
Chain of Aromatase (Homo sapiens) (P11511 whole entry, looked up): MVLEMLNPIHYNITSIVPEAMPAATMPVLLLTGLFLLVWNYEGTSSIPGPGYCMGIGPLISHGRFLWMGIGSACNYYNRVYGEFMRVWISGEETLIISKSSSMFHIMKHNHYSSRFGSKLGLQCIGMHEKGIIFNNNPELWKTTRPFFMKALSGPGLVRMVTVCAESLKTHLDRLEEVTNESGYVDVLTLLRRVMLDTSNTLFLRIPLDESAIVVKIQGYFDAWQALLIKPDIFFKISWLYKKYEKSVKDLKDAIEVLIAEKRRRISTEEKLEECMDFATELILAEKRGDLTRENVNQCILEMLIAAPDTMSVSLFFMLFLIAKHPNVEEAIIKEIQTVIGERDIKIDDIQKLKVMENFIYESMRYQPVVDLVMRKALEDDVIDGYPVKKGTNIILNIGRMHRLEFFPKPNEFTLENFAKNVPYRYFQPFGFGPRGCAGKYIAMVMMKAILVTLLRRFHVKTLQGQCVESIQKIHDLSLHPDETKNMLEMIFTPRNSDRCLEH
Chain of Aryl hydrocarbon receptor (Homo sapiens) (P35869 whole entry, looked up): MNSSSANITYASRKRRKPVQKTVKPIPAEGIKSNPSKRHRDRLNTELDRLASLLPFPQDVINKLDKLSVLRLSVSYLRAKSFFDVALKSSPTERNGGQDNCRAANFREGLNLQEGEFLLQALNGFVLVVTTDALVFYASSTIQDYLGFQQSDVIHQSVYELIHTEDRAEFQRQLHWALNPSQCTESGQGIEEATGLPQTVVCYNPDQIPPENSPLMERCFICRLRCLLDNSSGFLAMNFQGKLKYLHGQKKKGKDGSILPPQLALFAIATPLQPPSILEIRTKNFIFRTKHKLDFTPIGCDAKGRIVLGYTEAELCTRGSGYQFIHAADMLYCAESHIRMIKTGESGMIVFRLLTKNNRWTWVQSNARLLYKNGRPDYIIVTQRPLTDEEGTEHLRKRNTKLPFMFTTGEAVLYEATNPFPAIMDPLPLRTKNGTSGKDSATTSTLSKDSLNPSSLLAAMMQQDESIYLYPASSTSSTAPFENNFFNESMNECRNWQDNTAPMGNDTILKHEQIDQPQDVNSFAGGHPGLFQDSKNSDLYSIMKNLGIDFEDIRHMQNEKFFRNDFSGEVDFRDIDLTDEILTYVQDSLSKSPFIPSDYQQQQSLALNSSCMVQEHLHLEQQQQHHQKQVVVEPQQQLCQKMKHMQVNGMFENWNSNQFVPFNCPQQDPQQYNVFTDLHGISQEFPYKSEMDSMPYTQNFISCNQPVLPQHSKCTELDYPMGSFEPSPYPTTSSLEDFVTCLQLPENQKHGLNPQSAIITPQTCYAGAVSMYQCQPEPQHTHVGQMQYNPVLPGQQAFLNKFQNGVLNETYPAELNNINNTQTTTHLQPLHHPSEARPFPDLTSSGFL

As for `C=CC(=O)OCCC#N`, the Potency in test [1] was 54.8 µM (active); in [7], 34.6 µM (active). For the same compound, the Potency result in [2], in test [3], in [4], in [5], in [6] and in [8] was “inactive” throughout.
As for `CN(C)CCCN1c2ccccc2CCc2ccccc21`, the Potency in test [1] is 23.7 µM (active). Besides, the Potency entry in test [2], in test [3], in test [4], in test [9], in [10] and in test [5] was “inactive” in each case. For the same compound, the Potency result in test [11] and in [12] was “inactive” throughout.
Take `O=C(c1ccccc1)c1cc(Cl)ccc1O`: the Potency result in test [1], in test [2], in test [3], in test [15], in [4] and in test [10] was “inactive” throughout. The Potency entry in test [6], in [16], in test [17], in [11], in test [8] and in test [12] was “inactive” in each case. In [18], the Potency entry is “inactive”. In addition, the Potency in test [13] is 58.5 µM [activator] (active). In [14], the activation is 22.1% (active).
Regarding `CCCCCCCOC(=O)c1ccc(O)cc1`, the Potency entry in test [2], in test [3], in test [4], in test [10], in test [5] and in test [6] was “inactive” throughout. In addition, the Potency result in test [16], in test [11], in [7] and in test [8] was “inactive” each time. Also, the Potency in [19] was 54.9 µM [inhibitor] (active); in [13], 55 µM [inconclusive] (active) and 54.9 µM [inconclusive] (active); in [14] it was 15.4 µM (active) and 19.3 µM (active); in test [9], 43.3 µM (active); in [17], 43.6 µM (active).
Take `CCCCCCOc1cc(C)c(O)c(C)c1C`: the Potency result in test [2], in test [3], in test [13], in test [14], in [4] and in test [6] was “inactive” throughout. For the same compound, the Potency result in [16] and in test [11] was “inactive” each time. Also, the figures for the Potency in [9] and in [10] were 43.8 µM (active) and 49.2 µM (active), respectively.
Take `c1cc2c3c(c1)ccc1cccc(c13)C2`: the Potency entry in test [1], in test [2], in test [3], in [4], in test [9] and in [10] was “inactive” each time. Besides, the Potency result in [5] and in [6] was “inactive” throughout.
Regarding `CCN(CC)CCSC(=O)C(c1ccccc1)c1ccccc1`, the Potency in test [1] was 26.6 µM (active). Moreover, the Potency entry in test [2], in test [3], in test [13], in test [14], in test [4] and in test [9] was “inactive” throughout. Also, the Potency entry in test [10], in test [5], in test [6], in test [11], in test [7] and in [8] was “inactive” throughout. The Potency result in test [12] is “inactive”.
Regarding `CC1=C(/C=C/C(C)=C/C=C/C(C)=C/C(=O)Nc2ccc(O)cc2)C(C)(C)CCC1`, the Potency result in [2], in test [13], in [5] and in [11] was “inactive” throughout. Also, the Potency in [19] is 6.01 µM [inhibitor] (active); in test [4] it was 16.8 µM (active) and 62.7 µM (active); in test [9], 13.3 µM (active) and 28 µM (active); in test [10], 26.6 µM (active) and 28 µM (active); in test [6] it was 28 µM (active); in test [17], 71 µM (active). Also, the Potency in test [8] was 44.4 µM (active); in [12] it was 20 µM (active) and 33.5 µM (active).
With `CC(C)(c1cc(Br)c(OCCO)c(Br)c1)c1cc(Br)c(OCCO)c(Br)c1`, the Potency in test [1] is 9.47 µM (active); in [11], 17 µM (active); in test [8] it was 18.9 µM (active); in test [12], 17 µM (active). The Potency entry in test [2], in test [13], in test [10], in test [6] and in test [16] was “inactive” in each case.
For the compound `Cc1occc1SSc1ccoc1C`, the Potency was 68.6 µM (active) in test [1], 30.6 µM (active) in [9], 43.3 µM (active) in test [10] and 23.6 µM (active) in [18]. In addition, the Potency result in [2], in [3], in [4], in test [5], in [6] and in test [16] was “inactive” in each case. The Potency result in test [17], in [11] and in [8] was “inactive” each time.
Turning to `C=CC(=O)OCCOCC(CC)(COCCOC(=O)C=C)COCCOC(=O)C=C`, the Potency entry in test [1], in [2], in test [3], in test [5] and in test [8] was “inactive” each time. Also, the Potency in test [9] is 10.1 µM (active); in test [10], 2.84 µM (active); in [6], 71.4 µM (active); in [12], 18.1 µM (active).
For the compound `CCO[Si](CCCSSSSCCC[Si](OCC)(OCC)OCC)(OCC)OCC`, the Potency result in test [2], in test [19], in [13], in [14], in test [15] and in [4] was “inactive” throughout. For the same compound, the Potency entry in test [9], in test [10], in test [5], in [6], in test [16] and in [11] was “inactive” throughout. Also, the Potency result in test [7], in [8], in [12] and in test [18] was “inactive” in each case.
Turning to `CC(C)OC(=O)c1cc(C(=O)OC(C)C)cc([N+](=O)[O-])c1`, the Potency entry in test [1], in test [2], in [10], in [6], in test [8] and in [12] was “inactive” throughout.
Consider `CCCCCCCCCC(=O)N(C)C`, for which the Potency entry in [1], in test [2], in [3], in test [4], in test [6] and in test [8] was “inactive” throughout. Moreover, the Potency result in test [12] and in test [18] was “inactive” throughout.
Regarding `C1CC(COCC2CO2)CCC1COCC1CO1` (stereo unspecified), the Potency entry in test [2], in test [3], in [13], in test [14], in [15] and in test [4] was “inactive” throughout. The Potency result in test [5], in [6], in test [16], in test [17], in test [11] and in test [8] was “inactive” each time. For the same compound, the Potency result in test [18] is “inactive”. In addition, in [7], the Potency is 54.5 µM (active).
